# Screening data deposited in PubChem BioAssay by Johns Hopkins Ion Channel Center.
# Rows were chosen to be rich in hits. Some 1.6% of all compounds tested hit in one or more screens of this group.
# KCNQ2 pot: potentiators of rat KCNQ2 potassium channel; B-score at 10 µM; 0.54% of 310,000 active; CHO-K1 KCNQ2, FluxOR thallium flux fluorescence; active compounds read high; Potassium voltage-gated channel subfamily KQT member 2 (Rattus norvegicus), O88943; AID 2239, 2010;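 active = fluorescence ratio B-score at least 3 SD of library B-scores, with initial fluorescence B-score within 3 of them, cut at about 5.3 in these data; same plate scores as AID 2156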;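 note: B-score of peak minus minimum over baseline fluorescence ratio after K+ and Tl+ stimulus; positive B-score means potentiation of KCNQ2 with more thallium influx and brighter signal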
# KCNQ2 block: rat KCNQ2 potassium channel inhibitors, primary screen, cell-based, CHO-K1, FluxOR thallium flux, B-score. Potassium voltage-gated channel subfamily KQT member 2 (Rattus norvegicus), O88943. 20 min; active compounds read low. B-score at 10 µM. 1.1% of 310,000 active;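 active = fluorescence ratio B-score at most minus 3 library SDs, with starting brightness B-score within 2 library SDs, cut at about -5.5 in these data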
# An asterisk follows results filed as active; i = inactive; · = not tested or not shown.
SMILES,KCNQ2 pot,KCNQ2 block
O=[N+]([O-])c1cc(Cl)ccc1N1CCN(c2cccc(C(F)(F)F)c2)CC1,-6.15,-6.15*
CCOC(=O)Cn1c(=NC(=O)CSC(C)=O)sc2ccccc21,-6.77,-6.77*
CCOc1ccc(CN(C)CC(=O)Nc2cccc3ccccc23)cc1OC,·,i
O=C(Nc1ccc(F)cc1)C1CC2CCC1C2 (stereo not given),1.37,i
COc1ccc(C(=O)N/C(=C/c2cccs2)c2nc3ccccc3[nH]2)cc1OC,1.07,i
CCCCNC(=O)O/N=C(\N)CS(=O)(=O)C(C)(C)C,·,i
CC(O)(C#CCN1CCCCC1)c1ccccc1 (stereo not given),1.31,i
Cc1cc(NC(=O)c2cc(-c3ccc(C)s3)nc3ccccc23)no1,·,i
CCC(C)c1ccccc1NC(=O)Cc1coc2cc3c(cc12)CCC3 (stereo not given),7.67*,i
CCN(CC)C(=O)CSc1nnc(-c2c[nH]c3ccccc23)o1,0.56,i
COc1ccc(NC2CCCN(C(=O)COc3ccc(Cl)cc3C)C2)cc1OC (stereo not given),-6.13,-6.13*
CC(C)CC(=O)Nc1ccc2c3c(cccc13)CC2,25.5*,i
CCCCCCCCCNC(=O)[C@H](NC(=O)COc1ccccc1)[C@@H]1NC(C(=O)OC)C(C)(C)S1 (stereo not given in full),-6.33,-6.33*
O=C(COc1ccccc1)Nc1cc(C(F)(F)F)ccc1N1CCCC1,·,i
O=C(NCC1CCCN(Cc2ccc3c(c2)OCCO3)C1)c1ccc2c(c1)OCO2 (stereo not given),0.77,i
O=C(NCc1ccccc1Cl)C1(S(=O)(=O)c2ccc(Cl)cc2)CC1,-5.73,-5.73*
O=C(NCC1CCCO1)c1cc2c([nH]c3ccccc32)c(-c2cccc(Br)c2)n1 (stereo not given),-6.43,-6.43*
Cc1noc(C)c1COc1ccc(C(=O)OCC(=O)NCc2ccccc2Cl)cc1,-6.49,-6.49*
CCCCN(C)CCN1C(=O)C2C(C(=O)Nc3ccc(OC)cc3)C3C=CC2(O3)C1C(=O)NC1CCCCC1 (stereo not given),0.5,i
OCC1(Cc2cccc(Cl)c2)CCCN(Cc2ccc(F)c(F)c2)C1 (stereo not given),·,i
CCCc1nnc(SCC(=O)NC2CC2)n1CC,·,i
CC(C)(C)c1nnc(NS(=O)(=O)c2cc(Cl)ccc2Cl)s1,1.86,i
Cc1cccc(N2CCN(C(=O)Cc3c(C(=O)O)[nH]c4ccc(Cl)cc34)CC2)c1C,7*,i
CCOc1ccc(CCNC(=O)C(O)c2ccccc2)cc1 (stereo not given),0.18,i
O=C(c1ccc(Cl)c(S(=O)(=O)N2CCOCC2)c1)N1CCCCCC1,0.18,i
SMILES,KCNQ2 pot,KCNQ2 block
Cc1ccc(CC(=O)NC(C)CCc2ccccc2)cc1 (stereo not given),·,i
O=C(Nc1nc2ccc(F)cc2s1)C1=COCCO1,·,i
Cc1sc(NC(=O)C2CSC3(C)CCC(=O)N23)nc1-c1ccccc1 (stereo not given),-6.86,-6.86*
Cc1ccc(-c2c(C)sc3ncn(CC(=O)N4CCOCC4)c(=O)c23)cc1C,0.14,i
Cc1ccc(CN2C(=O)[C@H]3Cc4c([nH]c5ccccc45)C(C)(C)N3C2=O)cc1,0.03,i
Cc1ccc(NC(=S)NCc2ccc(S(N)(=O)=O)cc2)c(C)c1,0.24,i
O=C(O)c1cc(S(=O)(=O)Nc2cccc3ccccc23)c(Cl)cc1Cl,·,i
COc1cccc(-c2nn(-c3ccccc3)cc2C(=O)n2nnc3ccccc32)c1,-6.36,-6.36*
COc1ccc(OC)c(NC(=O)c2[nH]c(C)c(C(C)=O)c2C)c1,0.07,i
CCOC(=O)C1CCN(S(=O)(=O)c2cc(C(=O)N3CCCCC3)ccc2OC)CC1,·,i
O=C(c1ccc2c(c1)OCO2)N(Cc1ccco1)C1(C(=O)NC2CCCCC2)CCCCC1,-7.31,-7.31*
Cc1csc(NC(=O)c2cncc(Br)c2)n1,1.3,i
CCn1ccnc1CN(C)Cc1cn(-c2cccc(C)c2)nc1-c1cccc(F)c1,·,i
Cc1cccc(NC(=S)NNC(=O)c2cc3c(s2)CCC(C)C3)c1C (stereo not given),8.53*,i
CCOc1ccccc1C(=O)Nc1ccccc1C(N)=O,0.61,i
O=C(Nc1cccc(Cl)c1)N(CCN1CCOCC1)Cc1ccccc1F,·,i
O=C(NCc1ccccc1)c1ccc(-c2ccccc2F)o1,·,i
CC(C)C[C@H]1CN=C(Nc2ccccc2)N1CCCC1CCCC1,·,i
Cc1ccc(S(=O)(=O)N(C)CC(=O)Nc2nc3ccccc3s2)cc1,·,i
O=S(=O)(N1CCCCC1)N1CCN(CC(O)COc2ccc3cc(Br)ccc3c2)CC1 (stereo not given),1.15,i
NC[C@@H]1O[C@H](C23CC4CC(CC(C4)C2)C3)Cc2c1ccc(O)c2O,-5.85,-5.85*
CCCCC(O)(c1ccc(OC)cc1)C(CN1CCOCC1)c1ccccc1 (stereo not given),0.75,i
O=c1c2c(nc(NCCO)n1CC1CCCCC1)-c1ccccc1CC21CCCC1,-8.78,-8.78*
CCOc1ccc(C2=NNC(c3cccnc3)=Nc3ccc(OC)cc32)cc1,·,i
COc1cccc(NC(=S)N2c3ccccc3CC2C)c1 (stereo not given),1.57,i
SMILES,KCNQ2 pot,KCNQ2 block
O=C(OCC(=O)c1c[nH]c2ccccc12)c1cccc(S(=O)(=O)N2CCCCCC2)c1,8.85*,i
COc1cc(C(=O)NCc2nnc(SCC(=O)N3CCCc4ccccc43)o2)cc(OC)c1OC,0.49,i
Cc1noc(C)c1COc1ccc(C(=O)N2CCN(c3ccccn3)CC2)cc1,0.61,i
CCN(CC(=O)Nc1ccccc1C(F)(F)F)C(=O)c1oc2c(Cl)cccc2c1C,-6.81,-6.81*
CC1=NN(c2ccc(Cl)c(C(=O)O)c2)C(=O)/C1=C\c1ccc(-c2ccc(C(=O)O)cc2)o1,1.6,i
CC1=NN(C(N)=S)C(=O)C1N=Nc1ccc([N+](=O)[O-])cc1 (stereo not given),1.23,i
Cc1cccc(-c2noc(CN(C(=O)C34CC5CC(CC(C5)C3)C4)C(C)C)n2)c1,-5.71,-5.71*
O=c1[nH]c2ccccc2c(O)c1-c1cc2ccccc2oc1=O,·,i
COc1ccc(OC)c(C(=O)CSc2nnc(Cc3cccs3)n2CCc2ccccc2)c1,-7.07,-7.07*
COc1ccc(C(=O)Nc2c(N)nc[nH]c2=O)cc1,1.47,i
Cc1ccc(C(=O)Oc2cccnc2)cc1[N+](=O)[O-],6.12*,i
CCC(C)[C@H]1COCCS(=O)(=O)N1Cc1ccccc1 (stereo not given in full),0.39,i
CCOC(=O)CC1C(=O)NCCN1c1nc2ccc(C)cn2c(=O)c1/C=C1\SC(=S)N(C(C)CC)C1=O (stereo not given),-7.69,-7.69*
O=C(Nc1ccc(Oc2ccccc2)cc1)N[C@@H](Cc1ccccc1)C(=O)O,0.03,i
CCOC(=O)c1ccc(NCc2cccnc2)cc1,·,i
O=C(NCCN1CCOCC1)c1cnn2c(-c3ccccc3)cc(-c3ccccc3)nc12,·,i
CCC(C)Sc1nnc(NC(=O)C2CCN(C(=O)c3ccco3)CC2)s1 (stereo not given),·,i
C/C(=C\C(=O)c1ccc(Br)cc1)Nc1cccc(Cl)c1,-6.19,-6.19*
COc1ccc(CCNC/C=C/c2ccccc2)cc1,0.37,i
